# Reference: the supplement of paper PMC9135407
# Counter-ions that a name gives are not always drawn. In all, about 5,800 compounds went through this assay and about 620 (11%) showed activity. This excerpt belongs to a sample that is enriched for actives. A number with no mark means an inactive call.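 Rule for the calls: active = score above a cut-off or among the top three wells of a plate; in these data no inactive exceeds 0.85.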
# System: primary human hepatic stellate cells (donor 1)
# Assay: scaled lipid accumulation score (0 = DMSO-like, 1 = nortriptyline-like); higher = stronger HSC inactivation (lipid re-accumulation), active = hit call of the paper
# Settings: 48 h
# Description: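 Primary lipid accumulation screen in primary human hepatic stellate cell myofibroblasts (donor 1, passage 8) in 384-well plates. 100 nL of library compound was pin-transferred into 30 µL medium in duplicate, and cells were treated for 48 h. The 'Scaled' score combines distance from plate baseline, toxicity and reproducibility penalties, and is normalised to nortriptyline (positive) and DMSO (negative) controls on each plate. A hit is defined as scaled >0.85 or among the top 3 wells per plate.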
# [1] = library stock concentration: 10 mM
# [2] = library stock concentration: 3.33 mM
# [3] = library stock concentration: 80 uM
# [4] = library stock concentration: 400 uM
# [5] = library stock concentration: 2 mM
# [6] = library stock concentration: 1 mM
compound,measurement,setting,value
CNCCNS(=O)(=O)c1cccc2cnccc12 [H-8 dihydrochloride],scaled lipid accumulation score,[1],0.048
"O=S(=O)(NCCNC/C=C/c1ccc(Br)cc1)c1cccc2cnccc12 [H-89, Dihydrochloride]",scaled lipid accumulation score,[2],≤ 0
O=S(=O)(NCCNC/C=C/c1ccc(Br)cc1)c1cccc2cnccc12 [listing 1 of 2 here],scaled lipid accumulation score,[3],≤ 0
same,scaled lipid accumulation score,[4],≤ 0
same,scaled lipid accumulation score,[5],0.134
O=S(=O)(NCCNC/C=C/c1ccc(Br)cc1)c1cccc2cnccc12 [listing 2 of 2 here],scaled lipid accumulation score,[1],0.989 (active)
Cl.Cl.O=S(=O)(NCCNC/C=C/c1ccc(Br)cc1)c1cccc2cnccc12 [H 89 dihydrochloride],scaled lipid accumulation score,[1],1.26 (active)
"CNCCNS(=O)(=O)c1cccc2cnccc12 [H-8, Dihydrochloride]",scaled lipid accumulation score,[2],≤ 0
O=S(=O)(NCCNCC=Cc1ccc(Br)cc1)c1cccc2cnccc12,scaled lipid accumulation score,[2],0.01
same,scaled lipid accumulation score,[1],0.542
NC(N)=NCCNS(=O)(=O)c1cccc2cnccc12,scaled lipid accumulation score,library stock concentration: 17 mM,0.047
"NC(N)=NCCNS(=O)(=O)c1cccc2cnccc12 [HA 1004, Dihydrochloride]",scaled lipid accumulation score,[2],≤ 0
"CCCCCC(=O)CC[C@H]1[C@H](O)CC(=O)[C@@H]1C/C=C\CCCC(=O)O [13,14-dihydro-15-keto Prostaglandin E2]",scaled lipid accumulation score,[6],≤ 0
O=C1NC(=O)c2cc(Nc3ccc(F)cc3)c(Nc3ccc(F)cc3)cc21,scaled lipid accumulation score,[1],≤ 0
CC1=C(C(=O)OCCN(Cc2ccccc2)c2ccccc2)C(c2cccc([N+](=O)[O-])c2)C(P2(=O)OCC(C)(C)CO2)=C(C)N1 (stereo not drawn) [Efonidipine hydrochloride monoethanolate],scaled lipid accumulation score,[1],≤ 0
COc1ccccc1CNC1CCCNC1c1ccccc1 (stereo not drawn),scaled lipid accumulation score,[1],0.474
CCCCC[C@H](O)/C=C/C=C\C=C\C=C\[C@@H](O)[C@@H](O)CCCC(=O)O [Lipoxin A4],scaled lipid accumulation score,library stock concentration: 100 uM,≤ -0.021
CC(C)N(CCCNC(=O)Nc1ccc(C(C)(C)C)cc1)C[C@H]1O[C@@H](n2cc(Br)c3c(N)ncnc32)[C@H](O)[C@@H]1O [listing 1 of 2 here],scaled lipid accumulation score,[1],1.12 (active)
CC(C)N(CCCNC(=O)Nc1ccc(C(C)(C)C)cc1)C[C@H]1O[C@@H](n2ccc3c(N)ncnc32)[C@H](O)[C@@H]1O,scaled lipid accumulation score,[2],0.204
same,scaled lipid accumulation score,[1],0.636
CC(C)N(CCCNC(=O)Nc1ccc(C(C)(C)C)cc1)C[C@H]1O[C@@H](n2cc(Br)c3c(N)ncnc32)[C@H](O)[C@@H]1O [listing 2 of 2 here],scaled lipid accumulation score,[2],0.805
"CCCCCCCC/C=C/CCCCCCCC(=O)Nc1c(C(C)C)cccc1C(C)C [Oleic Acid-2,6-diisopropylanilide]",scaled lipid accumulation score,[6],≤ 0
CCCCCCCCCCCCCCCCC(=O)NCCO [Heptadecanoyl Ethanolamide],scaled lipid accumulation score,[6],≤ 0
C[C@@H](Oc1cc(-n2cnc3ccc(CN4CCN(C)CC4)cc32)sc1C(N)=O)c1ccccc1C(F)(F)F [listing 1 of 3 here],scaled lipid accumulation score,[3],≤ 0
same,scaled lipid accumulation score,[4],0.039
same,scaled lipid accumulation score,[1],0.788
C[C@@H](Oc1cc(-n2cnc3ccc(CN4CCN(C)CC4)cc32)sc1C(N)=O)c1ccccc1C(F)(F)F [listing 2 of 3 here],scaled lipid accumulation score,[5],0.915 (active)
same,scaled lipid accumulation score,[1],1.2 (active)
COc1cc2ncn(-c3cc(OCc4ccccc4C(F)(F)F)c(C(N)=O)s3)c2cc1OC [listing 1 of 2 here],scaled lipid accumulation score,[3],≤ 0
same,scaled lipid accumulation score,[4],≤ 0
same,scaled lipid accumulation score,[5],≤ 0
same,scaled lipid accumulation score,[1],0.764
C[C@@H](Oc1cc(-n2cnc3ccc(CN4CCN(C)CC4)cc32)sc1C(N)=O)c1ccccc1C(F)(F)F [listing 3 of 3 here],scaled lipid accumulation score,[2],1.22 (active)
CC(C)c1cc(C(=O)N2Cc3ccc(CN4CCN(C)CC4)cc3C2)c(O)cc1O,scaled lipid accumulation score,[2],0.544
same,scaled lipid accumulation score,[1],0.828
COc1cc2ncn(-c3cc(OCc4ccccc4C(F)(F)F)c(C(N)=O)s3)c2cc1OC [listing 2 of 2 here],scaled lipid accumulation score,[1],0.992 (active)
COc1cc2ncn(-c3cc(OCc4ccccc4S(C)(=O)=O)c(C#N)s3)c2cc1OC [IKK-3 Inhibitor IX],scaled lipid accumulation score,[2],≤ 0
O=C1N(c2ccccc2)c2ccccc2C1(Cc1ccncc1)Cc1ccncc1 [Linopirdine],scaled lipid accumulation score,[1],≤ -0.051
O=C1N(c2ccccc2)c2ccccc2C1(Cc1ccncc1)Cc1ccncc1,scaled lipid accumulation score,[1],≤ 0
O=C1N(c2ccccc2)c2ccccc2C1(Cc1ccncc1)Cc1ccncc1 [Linopirdine dihydrochloride],scaled lipid accumulation score,[1],≤ -0.001
O=C(O)c1ccc(-c2ccc3cc(O)c(C45CC6CC(CC(C6)C4)C5)cc3c2)cc1,scaled lipid accumulation score,[1],0.021
CC[C@H]1OC(=O)[C@H](C)C(=O)[C@H](C)[C@@H](O[C@@H]2O[C@H](C)C[C@H](N(C)C)[C@H]2O)[C@](C)(OC)C[C@@H](C)C(=O)[C@H](C)[C@H]2N(CCCCn3cnc(-c4cccnc4)c3)C(=O)O[C@]12C,scaled lipid accumulation score,[1],0.448
CC[C@H]1OC(=O)[C@H](C)C(=O)[C@H](C)[C@@H](O[C@@H]2O[C@H](C)C[C@H](N(C)C)[C@H]2O)[C@](C)(OC)C[C@@H](C)C(=O)[C@H](C)[C@H]2N(CCCCn3cnc(-c4cccnc4)c3)C(=O)O[C@]12C [Telithromycin],scaled lipid accumulation score,[1],≤ -0.027
CCCCC[C@H](O)/C=C/[C@H]1C=CC(=O)[C@H]1C/C=C\CCCC(=O)O [8-iso Prostaglandin A2],scaled lipid accumulation score,[6],≤ 0
CCCCCCCCCCCCCC(=O)N[C@H](CO)[C@H](O)c1ccc([N+](=O)[O-])cc1,scaled lipid accumulation score,[6],0.012
CC(C)C[C@@H](/C=C/S(C)(=O)=O)NC(=O)[C@H](CC(C)C)NC(=O)[C@H](CC(C)C)NC(=O)OCc1ccccc1,scaled lipid accumulation score,library stock concentration: 9.1 mM,0.738
OC1CCC(Nc2ncc3nc(Nc4c(F)cc(F)cc4F)n([C@@H]4CCOC4)c3n2)CC1 (stereo partly drawn),scaled lipid accumulation score,[3],≤ 0
same,scaled lipid accumulation score,[4],≤ 0
same,scaled lipid accumulation score,[5],≤ 0
same,scaled lipid accumulation score,[1],≤ 0
O=C1O/C(=C/Br)CC[C@@H]1c1cccc2ccccc12 [(R)-Bromoenol lactone],scaled lipid accumulation score,[6],0.064
CCOC(=O)C1(CCCCCCOc2ccc(Cl)cc2)CO1 (stereo not drawn),scaled lipid accumulation score,[1],≤ 0
O=C(O)CCC/C=C\C[C@@H]1[C@@H](/C=C/[C@@H](O)Cc2ccccc2)[C@H](O)C[C@@H]1O [16-phenyl tetranor Prostaglandin F2.alpha.],scaled lipid accumulation score,[6],≤ 0
